Source: the supplement of paper PMC10681739

Each sequence was assayed against T1, ETS1 (UniProt P14921) (assay: ETS1 binding intensity (PBM fluorescence), ETS1 alone (arbitrary fluorescence units); higher = stronger binding). Details: ETS1 concentration 1 nM; RUNX1 concentration 0 nM.
T1 sequence: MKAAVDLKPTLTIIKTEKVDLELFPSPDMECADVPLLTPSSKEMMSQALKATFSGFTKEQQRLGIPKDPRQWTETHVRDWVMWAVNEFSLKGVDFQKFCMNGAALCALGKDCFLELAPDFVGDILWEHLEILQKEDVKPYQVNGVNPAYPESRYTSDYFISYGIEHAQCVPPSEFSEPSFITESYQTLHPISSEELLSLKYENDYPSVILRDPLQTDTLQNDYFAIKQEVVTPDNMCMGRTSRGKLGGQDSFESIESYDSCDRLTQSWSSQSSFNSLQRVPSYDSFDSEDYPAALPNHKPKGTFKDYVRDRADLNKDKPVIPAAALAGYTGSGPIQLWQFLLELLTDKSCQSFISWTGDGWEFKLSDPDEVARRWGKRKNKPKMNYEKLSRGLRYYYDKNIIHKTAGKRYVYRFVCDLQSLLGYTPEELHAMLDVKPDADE
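For RUNX1 binding intensity (PBM fluorescence), RUNX1 alone in this document: Full-length recombinant human RUNX1 bound to double-stranded 36-bp genomic probes on a high-density microarray, scored as Alexa488 fluorescence per spot via anti-RUNX1 antibody, median of four replicate spots.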

Row | Sequence | ETS1 binding intensity
1 | CCCTCATCTTCCTGCTTCAGGCAGCTGTGGTTTACC | 420
2 | ACATTTCCTTTTGGTATTTAAAGTAACCACACAGAA | 495
3 | GGGCCCTTCCTGTGGCGCCTGCCGAGCTGTGGTTGG | 388
4 | GTTTCTCTGGCCAGGAAATTGAGGTTTCTGTTAGTC | 2010
5 | TGGCGCTTCCTGTCGCTACCGCTGCGGCCCAGGGCC | 819
6 | TGAAGTTGGTGTTTTCCGGGGGCGGTTTTTCCATTG | 504
7 | CAGACCAGCCCAGGAAACAAGGAACCACAAAGCCAC | 656
8 | CAGAGGACAGGATGCCAACCCCAAAACCGCAGCGAC | 733
9 | TTAAACACGGAAGTGCATCGGTTGTTGTGGTTATTC | 1260
10 | CCTCTTGCTGCCTCTTCCTGTGGTCTTTTCTCTGTC | 737
11 | GAGGTGCCGGAAGCCAGTAGGTGGTTTTGGGTGCTA | 1530
12 | TCCTCCCACGGGAAGTGCCGTAGGACCGCAGCCCGA | 870
13 | TCCAGCGGAAGGGGGCATCTTTGCGGCAGAGGCAGC | 470
14 | ACCCAGGAGGCGGAAGTTGTGGTGAGCCGAGATCGC | 4020
15 | CTGAAACAGGAAACAGACAAAGCCACAAGGTTCGCA | 1840
16 | CAGGGCACCTCCTACTTCCCCCCGCAGATAACTACC | 875
17 | TGGCTGTGTCCCGGAAGTGGTCATAAGCTGGGTCCC | 8520
18 | CCCAGGGCAGGAAGGGCCAAACCGCTACTGCCACTG | 882
19 | TGCCACCTGCTTCCTGCCTGTGTAGCCACAAGGGAC | 783
20 | TGGGTACTTCCTGTGACAAATCGAGTTGACCACATG | 1190

Row | Sequence | ETS1 binding intensity
21 | GTCACCATTTCCGGGCCTCCGCGGTGTCCCCACCCC | 2560
22 | TTTGATTTCCTGTCTCCATGTTGTGGTCAAGATTGC | 1080
23 | GAGTTCCGCCTCGCCGTTTGTCCCTTGCGGTACCCG | 351
24 | CCCCTGCCCCTTCCTGGAAGGCTGCGGTGTAACACC | 435
25 | GCGCCCGGAAGGAAGGCTGGGGTAGGTTGTGGTTTC | 476
26 | CTGTCTGCTTCCCGTGGCCAGCCCTGACCGCGGCCC | 351
27 | TTGGTGACCTCTTCCTGTCCGCTGTGGTGTTGTTAC | 1080
28 | TTCACAACACAGGATGTGCGGTATTATACGGCAAAG | 5120
29 | TAAGTGCAGGAAACGGCTGTGTGGGTGTCAGTGATT | 1350
30 | CAGAAACATCCCTCCTGCCGCCGCTTTGTGGTACCA | 378
31 | TTCTGTAGCTTAGGATGTGGGTTTCTTTGTTTCTGA | 452
32 | TGGTTCCACCGACCGGAAGGGCCACAAGGATCCCCG | 5280
33 | ACACCCCAGGCAGGATGTGGTAGGGGTTGCCCCAGA | 2740
34 | GACGGGAGCACCGGAAGCGGTCTTTCCCCGAGCGGA | 12900
35 | GTTGAGTAGTGACAGGAAGTGACCGCAAGGGGGCGC | 10700
36 | CCGGGAAGGCGGAAGCAGCAGAGACGCCGCAAGGCC | 1320
37 | CGAAGCCAGGAAATAAGGATAAACCACAGAAAGAAA | 1060
38 | AGCGCTTCCTGGCTCCGGCCCCGCCCCTGCGGTCGG | 484
39 | TGTAAGTCACTTCCTGTCGTGGTCAGGTCTCCTCTC | 8260
40 | ATGGTGTAGAGAGGATGTGGGCTTTAAGGTCAGAGA | 1140

These sequences were tested against RUNX1 (UniProt Q01196) (assay: RUNX1 binding intensity (PBM fluorescence), RUNX1 alone (arbitrary fluorescence units); higher = stronger binding). Details: RUNX1 concentration 2 nM; ETS1 concentration 0 nM.
Method: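 Cooperative gcPBM on 36-bp genomic probes with neighbouring ETS1 and RUNX1 sites. Recombinant human RUNX1 (2 nM) was incubated alone or with ETS1 (25 nM) and detected with anti-RUNX1 antibody plus Alexa488 secondary. Values are medians over 4 replicate spots; the RUNX1+ETS1 data were normalised to the RUNX1-only data. The probes sit in constant array flanks that are not printed.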

Sequence of RUNX1 (Q01196 whole entry): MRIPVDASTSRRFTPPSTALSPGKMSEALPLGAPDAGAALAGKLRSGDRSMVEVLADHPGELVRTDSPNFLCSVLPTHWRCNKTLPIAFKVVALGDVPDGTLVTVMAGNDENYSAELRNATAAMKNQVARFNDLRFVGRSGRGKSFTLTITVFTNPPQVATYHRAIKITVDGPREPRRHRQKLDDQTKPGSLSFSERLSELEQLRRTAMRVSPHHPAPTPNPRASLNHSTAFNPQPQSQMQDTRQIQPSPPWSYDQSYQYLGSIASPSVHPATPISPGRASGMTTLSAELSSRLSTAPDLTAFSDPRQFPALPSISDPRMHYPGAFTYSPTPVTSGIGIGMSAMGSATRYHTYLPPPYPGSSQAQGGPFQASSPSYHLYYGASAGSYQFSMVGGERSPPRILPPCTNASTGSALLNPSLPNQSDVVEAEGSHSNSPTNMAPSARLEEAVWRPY

Row | Sequence | RUNX1 binding intensity
41 | CCCTCATCTTCCTGCTTCAGGCAGCTGTGGTTTACC | 1070
42 | ACATTTCCTTTTGGTATTTAAAGTAACCACACAGAA | 1060
43 | GGGCCCTTCCTGTGGCGCCTGCCGAGCTGTGGTTGG | 716
44 | GTTTCTCTGGCCAGGAAATTGAGGTTTCTGTTAGTC | 851
45 | TGGCGCTTCCTGTCGCTACCGCTGCGGCCCAGGGCC | 755
46 | TGAAGTTGGTGTTTTCCGGGGGCGGTTTTTCCATTG | 897
47 | CAGACCAGCCCAGGAAACAAGGAACCACAAAGCCAC | 842
48 | CAGAGGACAGGATGCCAACCCCAAAACCGCAGCGAC | 4020
49 | TTAAACACGGAAGTGCATCGGTTGTTGTGGTTATTC | 845
50 | CCTCTTGCTGCCTCTTCCTGTGGTCTTTTCTCTGTC | 1840
51 | GAGGTGCCGGAAGCCAGTAGGTGGTTTTGGGTGCTA | 695
52 | TCCTCCCACGGGAAGTGCCGTAGGACCGCAGCCCGA | 812
53 | TCCAGCGGAAGGGGGCATCTTTGCGGCAGAGGCAGC | 764
54 | ACCCAGGAGGCGGAAGTTGTGGTGAGCCGAGATCGC | 862
55 | CTGAAACAGGAAACAGACAAAGCCACAAGGTTCGCA | 746
56 | CAGGGCACCTCCTACTTCCCCCCGCAGATAACTACC | 999
57 | TGGCTGTGTCCCGGAAGTGGTCATAAGCTGGGTCCC | 730
58 | CCCAGGGCAGGAAGGGCCAAACCGCTACTGCCACTG | 744
59 | TGCCACCTGCTTCCTGCCTGTGTAGCCACAAGGGAC | 910
60 | TGGGTACTTCCTGTGACAAATCGAGTTGACCACATG | 678

Row | Sequence | RUNX1 binding intensity
61 | GTCACCATTTCCGGGCCTCCGCGGTGTCCCCACCCC | 1040
62 | TTTGATTTCCTGTCTCCATGTTGTGGTCAAGATTGC | 1370
63 | GAGTTCCGCCTCGCCGTTTGTCCCTTGCGGTACCCG | 890
64 | CCCCTGCCCCTTCCTGGAAGGCTGCGGTGTAACACC | 978
65 | GCGCCCGGAAGGAAGGCTGGGGTAGGTTGTGGTTTC | 830
66 | CTGTCTGCTTCCCGTGGCCAGCCCTGACCGCGGCCC | 1060
67 | TTGGTGACCTCTTCCTGTCCGCTGTGGTGTTGTTAC | 841
68 | TTCACAACACAGGATGTGCGGTATTATACGGCAAAG | 898
69 | TAAGTGCAGGAAACGGCTGTGTGGGTGTCAGTGATT | 689
70 | CAGAAACATCCCTCCTGCCGCCGCTTTGTGGTACCA | 983
71 | TTCTGTAGCTTAGGATGTGGGTTTCTTTGTTTCTGA | 926
72 | TGGTTCCACCGACCGGAAGGGCCACAAGGATCCCCG | 659
73 | ACACCCCAGGCAGGATGTGGTAGGGGTTGCCCCAGA | 741
74 | GACGGGAGCACCGGAAGCGGTCTTTCCCCGAGCGGA | 736
75 | GTTGAGTAGTGACAGGAAGTGACCGCAAGGGGGCGC | 1860
76 | CCGGGAAGGCGGAAGCAGCAGAGACGCCGCAAGGCC | 823
77 | CGAAGCCAGGAAATAAGGATAAACCACAGAAAGAAA | 1260
78 | AGCGCTTCCTGGCTCCGGCCCCGCCCCTGCGGTCGG | 942
79 | TGTAAGTCACTTCCTGTCGTGGTCAGGTCTCCTCTC | 873
80 | ATGGTGTAGAGAGGATGTGGGCTTTAAGGTCAGAGA | 706
